Shown are actives, neighbours in structure and some others; about 4.8% of the full set was active somewhere.
CSC inhib: cancer stem cell inhibition; cancer stem cell-like cells viability, luminescence; inhibition, % at 7.5 µM; hit rate 1.1% among 300,000; AID 2717; in the data active = inhibition above about 75%; inconclusive = no clear call, values can overlap the other calls; tested in HMLE shEcad cells
Calb FLC: C. albicans growth modulation with fluconazole; hit rate 0.57% among 300,000; C. albicans CaCi-2 (fluconazole-resistant clinical isolate) + fluconazole, Alamar Blue growth, 48 h; AID 1979; growth inhibition, % (no concentration beside the values);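 active = growth inhibition above about 58% in most replicates, limit read from the data, passing the limit was not always enough; inconclusive = exactly half the replicates above a set limit; inactive = most replicates below a set limit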;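 also: all wells also contain fluconazole at 8 µg/ml as a sub-toxic cotreatment; 0% = median of DMSO wells and 100% = median of geldanamycin control wells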
MPTP inh: blocks calcium-induced mitochondrial swelling. AID 602449. inhibition, % at 10 µM. hit rate 1.4% among 360,000. isolated mouse mitochondria, Ca2+ swelling absorbance, 30 min;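 active = inhibition of 50% or more, scaled per plate between neutral and stimulator controls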;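 also: 0% = DMSO wells given calcium and 100% = 1 mM EGTA wells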
Mdm2-MdmX inh: disrupts the human Mdm2-MdmX interaction; O15151+Q00987; SaOS-2 split-luciferase Mdm2/MdmX complementation, luminescence; inhibition, % at 8 µM; hit rate 3% among 330,000; AID 485346;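 active = inhibition of at least 50% at 8 µM in the primary screen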
Beta cell apopt: beta cell apoptosis inhibition | protection from apoptosis, % (no concentration beside the values) | INS-1E cytokine-induced death, ATP luminescence, 48 h; percent of positive-control rescue, neutral wells zero | hit rate 0.8% among 300,000;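 active = Every replicate reaches about 75%, or at least half do and their mean reaches it too, limit read from the data; inconclusive = At least half of replicates reach the limit but their mean does not; inactive = Under half of replicates reach the limit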;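 also: 0% = cytokine-treated negative control wells and 100% = positive control rescue; higher means more ATP so stronger rescue from cytokine killing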
The depositor's hits bear a star; ? = inconclusive; nt = no result shown; + = active, no number.

SMILES	CSC inhib	Calb FLC	MPTP inh	Mdm2-MdmX inh	Beta cell apopt
CCN1CSC(=S)N(Cc2ccccc2)C1	18.3	6.3	0.2	40.2	-8.4
Cc1ccc(NC(=O)Nc2cccn(Cc3c(F)cccc3Cl)c2=O)cc1	-14.2	-7.8	-3.1	5.3	2.8
CCCCOc1ccc(C(=O)Nc2ccc3c(c2)OCO3)cc1	92.6*	-21.4	1.2	-42.1	0.7
COc1ccc(/C=C2\SC(=O)N(CC(=O)NNC(=O)c3ccccc3O)C2=O)cc1OC	9.9	104.8*	1.4	12.4	-5.5
Fc1cccc(COc2ccccc2CNc2ccccc2)c1	22.0	9.4	0.6	nt	1.4
N/C(=N\OC(=O)Cc1ccccc1)c1cccnc1	19.4	2.1	1.7	5.4	-6.8
Clc1ccc2nnnc(-c3ccccc3)c2c1	98.6*	51.7	2.3	nt	99.1*
S=c1[nH]nc(COc2ccccc2)n1/N=C/C(Cl)=C/c1ccccc1	142.1*	4.0	17.0	34.1	-11.3
COc1ccc(Br)cc1CN(C)CC(=O)NCc1ccc(F)cc1	11.8	15.6	0.4	21.3	97.8*
COc1ccc(CN2C(=O)CN(S(C)(=O)=O)CC2(C)C(=O)NC(C)C)cc1OC (stereo unspecified)	nt	nt	0.6	nt	nt
COc1ccc(-c2csc(-c3ccccc3)n2)c(OC)c1	10.6	98.7*	1.6	-363.4	nt
C=CC[C@@H](CC(=O)N[C@@H](CO)Cc1ccccc1)C(=O)NC[C@H](OC(=O)[C@@H](CC=C)Cc1ccc(F)cc1)c1ccccc1	nt	nt	0.3	48.7	4.2
CC(C)(C)c1nn(-c2ccccc2)c2[nH]c(=O)c(C=O)cc12	87.6*	-0.6	0.3	37.8	-22.9
CC1=NN(c2ccccc2)C(=O)/C1=C\C=C1\N(C)c2ccccc2C1(C)C	78.9*	-0.9	0.3	17.8	19.4
COc1cc(C(=O)N2CCC2(C)C(=O)NC(C)C)cc(OC)c1OC (stereo unspecified)	nt	nt	0.2	nt	nt
Cc1cccc(NC(=S)NNC(=O)c2cc3c(s2)CCC(C)C3)c1C (stereo unspecified)	nt	109.6*	16.5	8.6	0.3
CN(C(=O)c1ccc(NC(=O)Cc2cccc([N+](=O)[O-])c2)cc1)C1CCCC1	-13.6	nt	1.3	14.8	-13.9
CC1=C(SCc2ccccc2)C(=O)c2ccccc2C1=O	nt	nt	0.8	nt	nt
CN(C)CCNC(=O)c1sc2nc(-c3ccccc3)cc(C(F)(F)F)c2c1N	77.6*	6.9	1.8	38.3	8.2
Cc1ccc(C[n+]2cccc(-c3ccccc3)c2)c(C)c1	21.9	13.3	1.8	4.4	97.3*
O=C(CN(C(=O)CNC(=O)c1ccco1)c1cccc(F)c1)NC1CCCCC1	nt	-11.7	-0.4	-15.1	2.8
CC1CCCN(C(=O)c2cccc(S(=O)(=O)Nc3cc(C(F)(F)F)ccc3Cl)c2)C1 (stereo unspecified)	15.0	94.1*	37.2	nt	-1.1
COc1ccc(NC2=Nc3ccccc3N3C2=Nc2c(c(C)nn2-c2ccc(C)cc2)C3c2cccnc2)cc1 (stereo unspecified)	7.5	118.7*	3.3	6.6	8.8
CN(C)/C=C(\C=N\OCc1ccc(Cl)cc1Cl)C(=O)Nc1ccc(Cl)c(Cl)c1	85.0*	-23.6	14.7	4.8	-0.6
O=Cc1cc(N=Nc2ccccc2Cl)ccc1O	-4.1	85.6*	48.3	-0.4	-6.2
SMILES	CSC inhib	Calb FLC	MPTP inh	Mdm2-MdmX inh	Beta cell apopt
CC(C)C[C@H]1CN([C@@H](CC(C)C)CN2CCCC2CN2C(=S)NC[C@@H]2Cc2ccccc2)C(=S)N1CCc1ccccc1 (stereo partly specified)	nt	nt	2.2	nt	nt
CCCCCCCCOC(=O)C1=C(C)Nc2nnnn2C1c1cccs1 (stereo unspecified)	102.0*	7.2	20.1	41.1	2.2
COc1ccc(CCC(C)N2CCC(CO)(Cc3ccccc3)CC2)cc1 (stereo unspecified)	12.4	1.2	1.9	-10.5	nt
O=C1[C@H](Oc2ccccc2)[C@@H](c2ccncc2)N1c1ccncc1	nt	nt	-2.4	16.0	nt
O=C(Nc1nnc(-c2ccccc2)o1)c1cccc(N2C(=O)CCC2=O)c1	-1.0	100.0*	0.3	0.5	nt
Cc1ccc(-c2csc(-c3c[nH]c4ccccc34)n2)c(C)c1	99.3*	-20.6	3.8	-12.6	0.6
Cc1ccsc1/C=N/NC(=O)c1ccc([N+](=O)[O-])cc1	-3.8	-16.2	-0.5	-8.2	23.7
O=C(CNS(=O)(=O)c1ccc(Br)s1)NCC1COc2ccccc2O1 (stereo unspecified)	2.0	88.0*	-0.8	-4.9	-5.2
O=C(CCN1C(=O)/C(=C/c2ccc(F)cc2)SC1=S)NNC(=O)c1ccncc1	2.3	0.8	2.1	19.8	-3.3
COC(=O)CSc1nc(C)c(C)c(C)c1C(N)=O	3.6	-9.1	-1.5	14.9	nt
COc1ccc(OC)c(NC(=O)CSc2nnc(-c3cccnc3)s2)c1	-20.9	-1.3	1.3	19.4	98.8*
CCCc1nc(SCc2ccccn2)c2c(=O)n(C)c(=O)n(C)c2n1	106.7*	-1.2	-2.5	1.2	10.7
COc1cc(-c2nc3ccc(C)cn3c2NCc2ccccc2)ccc1SC1CCCCC1	28.7	3.9	5.5	48.6	109.9*
Oc1ccc(-c2csc(-c3c[nH]c4ccccc34)n2)c(O)c1	89.8*	-29.9	28.5	-29.0	nt
COc1cc(CNc2ncnc3c2ncn3[C@H]2CN(Cc3ccc(Cl)cc3)C[C@@H](CO)O2)cc(OC)c1OC	nt	nt	0.3	nt	nt
COCC(=O)N1C[C@@H](C)[C@@H](OC)CN(C)C(=O)c2ccc(NC(=O)c3cnccn3)cc2OC[C@H]1C	nt	nt	-2.0	nt	nt
O=S(=O)(NCc1ccccc1)[C@@H]1CC2C=CC1C2 (stereo partly specified)	-9.4	nt	-1.5	-0.8	0.3
COc1ccc(-c2cn(Cc3ccc(C(=O)c4ccccc4)cc3)nn2)cc1	51.4	-0.2	nt	-15.6	106.2*
COCCn1c(=O)[nH]c(=O)c2cc(C(=O)c3cc(Cl)ccc3O)cnc21	-5.4	88.5*	-5.3	20.2	2.7
Cc1ccc(-c2cc(-c3ccccc3)nc(NN)n2)cc1	82.7*	8.5	0.0	44.0	1.1
CC(N)c1csc(Nc2ccc(S(C)(=O)=O)cc2)n1 (stereo unspecified)	nt	nt	-1.2	nt	nt
CC(C)(C)c1cc(C(=O)NNc2cccc(Cl)c2)n(Cc2ccccc2)n1	127.7*	-5.7	30.2	17.2	22.6
Cc1ccc(S(=O)(=O)N2CCC(C(=O)OCC(=O)N3CCCC3=O)CC2)cc1C	-15.8	0.3	0.5	17.1	-8.4
COc1ccc(-n2c(-c3cccc(C)c3[N+](=O)[O-])n[nH]c2=S)cc1	-5.2	73.6*	0.9	-6.5	-2.2
Cc1nn(CC(=O)NCCCc2ccccc2)c(C)c1[N+](=O)[O-]	-7.9	86.6*	-0.8	19.0	1.2
SMILES	CSC inhib	Calb FLC	MPTP inh	Mdm2-MdmX inh	Beta cell apopt
CCC1CCCCN1S(=O)(=O)c1ccc(S(=O)(=O)N(Cc2ccccn2)CC2CCCO2)cc1 (stereo unspecified)	79.0*	1.4	0.8	6.7	72.5
COC(=O)COc1ccc(S(=O)(=O)Nc2ccc3c(c2)OCO3)cc1	0.4	27.9	0.9	14.5	-2.1
CC(=O)Nc1ccc(-c2noc(-c3csc([C@@H]4C[C@H](O)[C@@H](CO)O4)n3)n2)cc1	nt	nt	-0.1	nt	nt
CCc1nc2c(OCc3ccc(F)cc3)cccn2c1N(C)C(=O)COc1ccccc1	nt	nt	0.3	nt	nt
O=C(Nc1ccc(C(=O)NC2CCCCC2)cc1)c1cccnc1	-0.2	-2.3	-1.9	11.0	99.9*
CCCCOC(=O)C1C2CCC(O2)C1C(=O)OCC (stereo unspecified)	nt	nt	-1.1	nt	nt
Cc1cccc(CN2CCN(C(c3ccccc3)c3ccc(Cl)cc3)CC2)c1 (stereo unspecified)	85.5*	nt	5.1	29.6	60.7
OC(c1ccccc1)(c1nc(-c2cc3ccccc3o2)cs1)C(F)(F)F (stereo unspecified)	nt	nt	0.9	nt	nt
